From article PMC4552634, “A New Set of Chemical Starting Points with Plasmodium falciparum Transmission-Blocking Potential for Antimalarial Drug Discovery” (PLoS ONE, 2015)
The campaign covered roughly 13,000 compounds. About 3,200 (25%) showed an effect of 50% or more. The list shows a part of the results.

The compounds below were run on P. falciparum stage V gametocytes. Conditions: 48 h, 5 µM; inhibitor.
Design: BacTiter-Glo ATP luminescence viability of purified stage V gametocytes in 384-well plates, per cent inhibition versus DMSO

Row | Compound | % Inhibition [%]
1 | CS(=O)(=O)Nc1ccc2[nH]cc(C3CCN(CCCCCNC(=O)/C=C/c4ccc(Cl)c(Cl)c4)CC3)c2c1 [TCMDC-139325] | -23.44
2 | CS(=O)(=O)Nc1ccc2[nH]cc(C3CCN(CC(O)C4CCN(C(=O)/C=C/c5ccc(Cl)c(Cl)c5)CC4)CC3)c2c1 (stereo not shown) [TCMDC-134176] | 30.58
3 | COc1cc2nc(C)nc(Nc3ccc(Oc4ccccc4)cc3)c2cc1OC [TCMDC-131940] | 0.7535
4 | C=C1C(C(=O)OCC)=CN(CC)c2cc(O[C@H]3CCN(C(=O)OC(C)(C)C)C3)ccc21 [TCMDC-135646] | 47.67
5 | O=C(NCCN1CCCCC1)c1ccc(Nc2nccc(Nc3ccc(Oc4ccccc4)cc3)n2)cc1 [TCMDC-138608] | -29.44
6 | Cc1cc(=O)c(-c2ccc(Oc3ccc(Cl)cc3Cl)cc2)c(C)[nH]1 [TCMDC-137267] | 10.5
7 | Cc1cccc2nc(-c3ccc(-c4ccc(NC(=O)Nc5ccc(Cl)cc5)cc4)s3)[nH]c12 [TCMDC-133176] | -22.37
8 | O=C(O)C(F)(F)F.c1cc(-c2ccc(CNC3CCOCC3)cc2)cc(-c2nc3ccccc3[nH]2)c1 [TCMDC-132572] | 48.89
9 | COc1ccc2ncc(F)c(CCN3CCC(NCc4cc5c(cn4)OCCS5)CC3)c2c1 [TCMDC-134569] | 54.76
10 | N#Cc1ccc2[nH]cc(C(=O)CCCCCN(Cc3ccccc3)Cc3ccccc3)c2c1 [TCMDC-131257] | 33.92
11 | COc1cc(-n2cnc3cc(-c4ccc([N+](=O)[O-])cc4)sc3c2=O)ccc1OCCN1CCCC1 [TCMDC-138916] | 104.9
12 | Cc1cccc2[nH]c(-c3cccc(-c4cccc(NC(=O)CNc5ccc(C(N)=O)cc5)c4)c3)nc12 [TCMDC-132165] | -3.752
13 | CCN(CC)CCN(CCCc1ccc(-c2ccc(C(F)(F)F)cc2)cc1)C(=O)Cn1c(CCc2cccc(F)c2F)nc(=O)c2ccccc21 [TCMDC-141253] | 67.3
14 | CN1CCCC1CCNCc1cccc(-c2cnc(N3CCCC(C)(C)C3)nc2)c1 (stereo not drawn) [TCMDC-133144] | 90.28
15 | CCN1CCC(N2CCC(n3c(C)nc4cc(C(F)(F)F)ccc43)CC2)CC1 [TCMDC-124671] | 0.4186
16 | CCc1cn2c3c(cc(C(=O)N[C@@H](Cc4ccccc4)[C@H](O)CNCc4ccc(C)cc4)cc13)N(C)S(=O)(=O)CC2 [TCMDC-135924] | 11.35
17 | O=C(Nc1cccc(C(F)(F)F)c1)NC1CCN(c2ccnc3cc(Cl)ccc23)C1 (stereo not shown) [TCMDC-133406] | -28.21
18 | COC(=O)c1ccc(CC(C)NCC(O)c2cccc(C(F)(F)F)c2)cc1F (stereo not shown) [TCMDC-131519] | 6.156
19 | Cn1cnc(CCNC(=O)c2ccc(-c3ccc(-c4nc5cc(F)ccc5[nH]4)cc3)cc2)c1 [TCMDC-132491] | 5.885
20 | COC(=O)c1ccc(OCC(C)NCC(O)c2cccc(C(F)(F)F)c2)cc1 (stereo not drawn) [TCMDC-131464] | 25.27

Row | Compound | % Inhibition [%]
21 | CN(C)C(CNC(=O)c1cc(-c2ccncc2)c(-c2ccc(NC(=O)Nc3cccc(F)c3)cc2)o1)c1ccccc1 (stereo not shown) [TCMDC-135782] | 6.274
22 | Fc1ccc(CNc2ccc3ncc(-c4cccnc4)n3n2)cc1 [TCMDC-136674] | 19.94
23 | COc1cc2nc(N3CCN(C(=O)c4ccc(N(C(=O)OC(C)(C)C)C(=O)OC(C)(C)C)cc4)CC3)nc(N)c2cc1OC [TCMDC-131899] | 9.334
24 | CN(C)S(=O)(=O)c1ccc(N2CCN(CCC3(c4cccc(F)c4)CCN(C(=O)C(C)(C)C)CC3)CC2)c2nonc12 [TCMDC-135887] | 8.489
25 | C[C@@]12C[C@@H](Nc3nc(NCCc4ccc(O)cc4)nc(N4CCNCC4)n3)C[C@@H](C1)c1cccc(Cl)c1O2 [TCMDC-134047] | -6.304
26 | Nc1ncc(-c2ccccc2)cc1-c1nc2cc(Cl)c(F)cc2[nH]1 [TCMDC-138783] | -16.12
27 | Cc1ccc(NC(=O)c2ccc(CN3CCCN(CC4CCCCC4)CC3)cc2)cc1C [TCMDC-136425] | -18.57
28 | c1cc(CN2CCCCC2)cc(-c2cccc(-c3nc4ccccc4[nH]3)c2)c1 [TCMDC-133914] | -55.81
29 | CNC(=O)CSc1nnc(-c2ccc(C)cc2)c(-c2ccc(C)cc2)n1 [TCMDC-123901] | 5.321
30 | Cc1cc(=O)c(-c2ccc(Oc3cccc(Cl)c3)cc2)c(C)[nH]1 [TCMDC-137265] | 67.32
31 | Cc1ccc(C(=O)Nc2ccc(-c3nc4ccccc4[nH]3)cc2)cc1S(=O)(=O)N1CCOCC1 [TCMDC-124532] | -13.26
32 | Cc1[nH]nc2cc(Nc3ccnc(Nc4cccc(CN5CCOCC5)c4)n3)ccc12 [TCMDC-138632] | 3.491
33 | CCN(CC)CCN(Cc1ccc(-c2ccc(C(F)(F)F)cc2)cc1)C(=O)Cn1c(CCc2cccc(F)c2F)cc(=O)cc1-c1ccccc1 [TCMDC-141688] | 100.1
34 | CC(C)NCc1ccc(-c2ccc(NC(=O)c3cccc(C#N)c3)cc2)cc1 [TCMDC-132595] | 51.63
35 | CC(C)c1ccc(CN2CCC(CNC(=O)c3cc(-c4cccc(F)c4)cs3)C2)cc1 (stereo not shown) [TCMDC-134437] | 107.7
36 | COc1cccc(NC(=O)NC2CCN(c3ccnc(Nc4cc(OC)c(OC)c(OC)c4)n3)C2)c1 (stereo not shown) [TCMDC-133627] | -76.2
37 | Oc1cc(Nc2ccnc3ccc(I)cc23)c(F)cc1Cl [TCMDC-138500] | -12.42
38 | CCNc1cc(C(=O)N[C@@H](Cc2ccccc2)[C@H](O)CNC(C)(C)CCCC(C)C)cc(N2CCCCS2(=O)=O)c1 [TCMDC-135211] | 24.29
39 | CCn1c(-c2nc(-c3ccc4c(c3)OCO4)cnc2N)nc2cnccc21 [TCMDC-135178] | 6.285
40 | CC(NCCc1cccc(Cl)c1)C(O)c1ccc(OCCCCCCOc2ccc(C(O)C(C)NCCc3cccc(Cl)c3)cc2)cc1 (stereo not drawn) [TCMDC-139334] | 98.69
